The list is not random: actives were taken first. Their share in the collection is about 0.9%.
PPARg SRC3 recr = PPARgamma-driven SRC-3 recruitment agonism | 200,000 tested, 0.26% active | activation, % at 8 µM | P37231 | biochemical PPARgamma/SRC-3 coactivator recruitment assay; in the data active = activation above about 23%;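 note: 0% = DMSO and 100% = reference agonist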
PPARg SRC2 recr = promotes SRC-2 coactivator recruitment by human PPARgamma; P37231; PPARgamma LBD-SRC-2 recruitment, biochemical; activation, % at 8 µM; 200,000 tested, 0.34% active; AID 1032;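 note: 0% = vehicle and 100% = reference agonist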
SRC2 TRFRET art = flags TR-FRET format artefacts in PPARgamma SRC-2 recruitment agonist screen. AID 1049. 200,000 tested, 0.4% active. TR-FRET ratio at 8 µM. TR-FRET artefact counter-screen; active compounds read high; in the data active = TR-FRET ratio above about 2000
PPARg SRC-1 ag = PPARgamma-driven SRC-1 recruitment agonism. P37231. PPARgamma-SRC-1 coactivator recruitment biochemical assay. activation, % at 8 µM. 200,000 tested, 0.41% active; in the data active = activation above about 19%;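 note: 0% = DMSO and 100% = reference agonist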
SRC3 TRFRET art = TR-FRET artefact, counter-screen to PPARgamma/SRC-3 agonist assay | PPARgamma/SRC-3 format; active compounds read high | TR-FRET ratio at 8 µM | 99,000 tested, 0.39% active | AID 1048; in the data active = TR-FRET ratio above about 2000
SRC1 TRFRET art = TR-FRET artefact, counter-screen to PPARgamma/SRC-1 agonist assay; TR-FRET detection artefact counter-screen, emission ratio; active compounds read high; TR-FRET ratio at 8 µM; 99,000 tested, 0.34% active; in the data active = TR-FRET ratio above about 2300
PPARg SRC2 conf = human PPARgamma SRC-2 recruitment agonism, confirmation; AID 1297; biochemical SRC-2 recruitment by PPARgamma; 790 tested, 52% active; activation, % at 8 µM; shares compounds with PPARg SRC3 recr;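 note: 0% = vehicle alone and 100% = reference agonist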
PPARg SRC1 conf = human PPARgamma SRC-1 recruitment agonism, confirmation; shares compounds with PPARg SRC3 recr; PPARgamma–SRC-1 coactivator recruitment biochemical assay; activation, % at 8 µM; 790 tested, 43% active; AID 1300; in the data active = activation above about 20%;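 note: 0% = vehicle wells and 100% = reference agonist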
PPARg SRC3 conf = confirmation of agonists of SRC-3 recruitment by human PPARgamma | shares compounds with PPARg SRC3 recr | biochemical PPARgamma-SRC-3 coactivator recruitment, agonist mode | activation, % at 8 µM | 790 tested, 29% active | AID 1301; in the data active = activation above about 24%;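 note: 0% = vehicle wells and 100% = reference agonist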
Numbers without * were called inactive; · = no result shown. Cut-off read from the data, not from the text of the source, unless noted: active = activation above about 22%; inactive = the rest.

SMILES	PPARg SRC3 recr	PPARg SRC2 recr	SRC2 TRFRET art	PPARg SRC-1 ag	SRC3 TRFRET art	SRC1 TRFRET art	PPARg SRC2 conf	PPARg SRC1 conf	PPARg SRC3 conf
CN(C)CCN1C(=O)C(O)=C(C(=O)c2cc3ccccc3o2)C1c1ccccn1 (stereo not drawn)	15	-6	1299	5	·	·	·	·	·
CC1CCN(C(=O)C2CCCN(S(C)(=O)=O)C2)CC1 (stereo not drawn)	1	1	1302	3	·	·	·	·	·
COc1ccc(CC(=O)NNC(=O)COc2ccc3ccccc3c2)cc1	142*	214*	3867*	194*	4430*	6123*	256*	196*	169*
O=C(O)c1cc(-c2cccnc2)nc2ccc(Br)cc12	13	16	1853	25*	2133*	2326*	14	6	10
CCN(CC)CCCN1C(=O)C(O)=C(C(=O)c2cc3ccccc3o2)C1c1ccccn1 (stereo not drawn)	62*	48*	2586*	43*	·	·	40*	30*	27*
CCn1c(=O)cc(OCC(=O)NCc2cccnc2)c2ccccc21	1	-1	1642	4	·	·	·	·	·
Fc1cccc(CSc2ncnc3c2oc2ccccc23)c1	42*	45*	2464*	36*	·	·	39*	27*	27*

Screens from PubChem BioAssay.
